The source of these data is PubChem BioAssay.

Results filed as inconclusive are left out. Activity calls are given as the source filed them. Cut-off read from the data, not from the text of the source, unless noted: active = percent of DMSO control GFP below about 86%; inactive = the rest, inconclusive results apart.

Assay [1] in a line: yeast TOR pathway RPL19A-GFP modulators, primary screen, cell-based, S. cerevisiae, multiplex flow cytometry (AID 1862).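 Note: lower values mimic rapamycin by blocking the RPL19A rise seen in DMSO cells.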 The note with it: S. cerevisiae RPL19A-GFP strain, flow cytometry fluorescence, 3 h; at 10 µM; stronger effect = lower value. Background: A flow cytometer gives signals particle by particle.
Assay [2] is described as follows: modulators of MEP2-GFP levels in yeast, primary screen, S. cerevisiae, multiplex flow cytometry (AID 1867;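 active = GFP response, as percent of the DMSO control, above the screen-wide mean plus 3 SD, about 139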;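 note: median GFP channel fluorescence of barcode-gated MEP2-GFP cells measured by flow cytometry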). The note with it: S. cerevisiae MEP2-GFP strain, 3 h, at 10 µM, stronger effect = higher value, 100% means same as DMSO wells.
The nature of assay [3]: modulators of CIT2-GFP expression in yeast, primary screen, S. cerevisiae, GFP fusion, multiplex flow cytometry (AID 1870;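 active = percent response above a set limit, the screen-wide mean plus 3 SD, cut at about 130% in these data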;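 note: barcoded CIT2-GFP strain pooled with four other GFP strains with rapamycin as positive control; median GFP fluorescence per well over plate mean of DMSO wells so 100% = DMSO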). The note with it: 3 h, at 10 µM, stronger effect = higher value.
The nature of assay [4]: modulators of LAP4-GFP expression in yeast, primary screen, S. cerevisiae, multiplex flow cytometry (AID 1873;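 active = GFP signal, as percent of the solvent control, above the screen mean plus 3 SD, about 149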). The conditions noted are these: 3 h, at 10 µM, stronger effect = higher value.
Assay [5] is described as follows: inhibitors of CD8+ T cell-vesicle binding, pilot screen, LFA-1/ICAM-1 modulator project, MLPCN validation set, flow cytometry (AID 2523;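 active = response below a set limit, under 55% cells CD8-positive and vesicle-bound, and CD8 cells' 90th-percentile brightness under 279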;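 for vesicle binding response: mean PE anti-B7-1 fluorescence of CD8+ cells relative to row control; 100% = QL9-loaded vesicles with DMSO vehicle in the same plate row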). The note with it: 2C mouse CD8+ T cells, at 7 µM, stronger effect = lower value; double positive events: measured here: CD8+/vesicle+ event percentage.
Assay [6] concerns the target Integrin beta-1 (Homo sapiens) + Integrin alpha-4 (Homo sapiens) (UniProt P13612+P05556). Put plainly: inhibition of HUTS-21 binding to VLA-4, pilot screen, VLA-4 allosteric modulator project, U937 cells, HUTS-21 mAb, flow cytometry, validation set (AID 2674;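 active = inhibition above 50%, about 3 SD of the validation set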;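 note: antibody binding induced by the VLA-4 ligand LDV present at three times its Kd; 0% = LDV ligand with antibody and no compound and 100% = antibody without LDV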). The note with it: HUTS-21 LIBS mAb binding, at 6.7 µM, stronger effect = higher value, binding induced by LDV ligand.
Assay [7] in a line: superoxide lowering in aged yeast cells, pilot screen, validation compound set (AID 2706;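 active = superoxide response below 65% of plate, a cut near 3 SD across the whole screen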;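 note: yeast exposed to compound for one week at 30 degrees C before staining; 100% = mean of all compound wells on the same plate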). The note with it: S. cerevisiae aging, superoxide DHE fluorescence; at 10 µM, stronger effect = lower value.
Assay [8] has as its target Beta-adrenergic receptor kinase 1 (Homo sapiens) (UniProt P25098). The experiment in a line: GRK2 binders displacing RNA aptamer, biochemical, validation, human GRK2, bead flow cytometry (AID 488806;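 active = aptamer binding inhibition above 30%, about 3 SD of noise from non-fluorescent compounds; inactive = inhibition at or below 30%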). The note with it: bead-bound GRK2, FAM-aptamer displacement, at 10 µM, stronger effect = higher value.
For assay [9], the target named is Beta-2 adrenergic receptor (Homo sapiens) (UniProt P07550). Put plainly: beta2AR agonists driving receptor internalization, pilot screen, cell-based, FAP fluorogen, flow cytometry, validation set (AID 504459;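 active = percent response above 42, roughly 3 SD of non-fluorescent test compounds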;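 note: agonist-driven loss of surface beta2AR via internalization measured by FAP dye flow cytometry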). The conditions noted are these: Am2.2-beta2AR cells, FAP surface receptor flow cytometry; at 10 µM; stronger effect = higher value.
Beta-2 adrenergic receptor (Homo sapiens), sequence (P07550 whole entry, looked up): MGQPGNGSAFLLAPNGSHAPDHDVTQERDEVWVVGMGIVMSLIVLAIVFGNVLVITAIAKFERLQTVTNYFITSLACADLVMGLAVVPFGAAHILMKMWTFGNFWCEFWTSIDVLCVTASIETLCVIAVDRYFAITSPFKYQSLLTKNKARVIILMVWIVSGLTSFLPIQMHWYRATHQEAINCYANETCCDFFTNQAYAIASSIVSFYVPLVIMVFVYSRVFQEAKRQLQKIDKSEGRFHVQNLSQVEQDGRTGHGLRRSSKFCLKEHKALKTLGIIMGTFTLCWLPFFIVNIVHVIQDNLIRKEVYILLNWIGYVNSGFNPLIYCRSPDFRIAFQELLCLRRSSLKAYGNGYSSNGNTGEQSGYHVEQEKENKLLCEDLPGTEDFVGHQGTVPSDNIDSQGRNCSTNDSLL
For assay [10], the target named is AP-2 complex subunit beta (Homo sapiens) (UniProt P63010). The experiment in a line: inhibitors of arrestin peptide binding to AP2, pilot screen, biochemical, validation set, GST-AP2 beads, flow cytometry (AID 504541;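 active = inhibition above 54%, about 3 SD of non-fluorescent compounds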;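 note: AP2 carries R879A mutation and is captured from E. coli lysate; bead-bound FITC arrestin peptide fluorescence measuring arrestin peptide binding to AP2; 0% = DMSO wells and 100% = excess unlabeled arrestin peptide control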). The note with it: FITC arrestin peptide, at 10 µM, stronger effect = higher value, AP2 beta2 appendage fragment, R879A mutant.
AP-2 complex subunit beta (Homo sapiens), sequence (P63010 whole entry, looked up, the tested form may be a part, one chain of several): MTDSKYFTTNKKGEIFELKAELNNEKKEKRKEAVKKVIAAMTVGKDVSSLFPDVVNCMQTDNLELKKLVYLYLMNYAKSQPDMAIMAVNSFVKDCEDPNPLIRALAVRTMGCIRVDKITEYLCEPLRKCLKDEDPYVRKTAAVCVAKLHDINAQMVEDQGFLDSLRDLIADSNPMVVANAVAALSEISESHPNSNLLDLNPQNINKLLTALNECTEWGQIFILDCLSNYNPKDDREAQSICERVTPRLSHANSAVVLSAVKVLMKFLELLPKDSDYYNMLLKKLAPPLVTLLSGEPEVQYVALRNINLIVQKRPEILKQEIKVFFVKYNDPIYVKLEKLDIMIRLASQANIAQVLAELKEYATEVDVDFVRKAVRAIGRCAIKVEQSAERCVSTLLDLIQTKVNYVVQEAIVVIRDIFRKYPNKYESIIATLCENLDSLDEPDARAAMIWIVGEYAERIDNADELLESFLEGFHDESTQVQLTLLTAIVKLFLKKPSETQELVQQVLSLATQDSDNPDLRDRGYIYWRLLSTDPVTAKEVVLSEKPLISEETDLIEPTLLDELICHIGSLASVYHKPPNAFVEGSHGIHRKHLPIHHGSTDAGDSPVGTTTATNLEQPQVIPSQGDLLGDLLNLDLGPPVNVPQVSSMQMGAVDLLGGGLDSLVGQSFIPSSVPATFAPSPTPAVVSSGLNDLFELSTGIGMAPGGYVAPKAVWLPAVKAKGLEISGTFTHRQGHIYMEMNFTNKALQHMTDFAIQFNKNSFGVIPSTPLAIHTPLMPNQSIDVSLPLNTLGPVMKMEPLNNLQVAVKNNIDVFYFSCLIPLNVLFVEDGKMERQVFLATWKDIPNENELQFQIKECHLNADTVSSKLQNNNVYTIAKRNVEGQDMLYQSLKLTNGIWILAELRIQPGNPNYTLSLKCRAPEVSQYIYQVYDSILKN
A short description of assay [11]: yeast V-ATPase proton transport modulators, S. cerevisiae, pHLuorin, HTS validation (AID 504600; in the data active = response above about 15%;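 note: plate controls were DMSO for no effect and reference compound for full effect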). The note with it: S. cerevisiae pHLuorin cytosolic pH, at 10 µM, stronger effect = higher value.
The test system of assay [12] is anti-desmoglein-3 scFv antibody binding to human DSG3. Put plainly: inhibitors of anti-DSG3 scFv binding to DSG3, pilot screen, biochemical, validation compound set, bead-based, flow cytometry (AID 588368;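 active = binding below the plate cutoff, the plate median minus 3 SD, with a reading above zero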;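 note: signal is the median channel fluorescence of bead-bound GFP antibody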). The note with it: Protein G beads, DSG3-Fc, scFv-GFP binding, at 10 µM, stronger effect = lower value.
Assay [13] is described as follows: inhibitors of fungal efflux pumps CDR1, CDR2, MDR1, pilot screen, validation compound set, multiplex, phenotypic (AID 588506;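 active = efflux inhibition above 0.42, the validation set average plus 4 SD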;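 note: Nile Red retained in cells so higher fluorescence means more efflux inhibition; 0 = negative control wells and 1 = enniatin B 25 µM full block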). The note with it: S. cerevisiae pump-expressing triplex, Nile Red efflux flow cytometry; at 10 µM; stronger effect = higher value; the pumps come from Candida albicans.
For assay [14], the target named is ATP-binding cassette sub-family B member 6 (Homo sapiens) (UniProt Q9NP58). The experiment in a line: ABCB6 transporter inhibitors, pilot screen, K562-ABCB6 cells, flow cytometry, validation set (AID 588550;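 active = inhibition above the screen-wide mean plus 3 SD, about 51%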;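 note: 0% = DMSO wells and 100% = benzethonium chloride 70 µM positive control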). The note with it: K562-ABCB6 porphyrin accumulation, 1 h, at 10 µM, stronger effect = higher value.
ATP-binding cassette sub-family B member 6 (Homo sapiens), sequence (Q9NP58 whole entry, looked up): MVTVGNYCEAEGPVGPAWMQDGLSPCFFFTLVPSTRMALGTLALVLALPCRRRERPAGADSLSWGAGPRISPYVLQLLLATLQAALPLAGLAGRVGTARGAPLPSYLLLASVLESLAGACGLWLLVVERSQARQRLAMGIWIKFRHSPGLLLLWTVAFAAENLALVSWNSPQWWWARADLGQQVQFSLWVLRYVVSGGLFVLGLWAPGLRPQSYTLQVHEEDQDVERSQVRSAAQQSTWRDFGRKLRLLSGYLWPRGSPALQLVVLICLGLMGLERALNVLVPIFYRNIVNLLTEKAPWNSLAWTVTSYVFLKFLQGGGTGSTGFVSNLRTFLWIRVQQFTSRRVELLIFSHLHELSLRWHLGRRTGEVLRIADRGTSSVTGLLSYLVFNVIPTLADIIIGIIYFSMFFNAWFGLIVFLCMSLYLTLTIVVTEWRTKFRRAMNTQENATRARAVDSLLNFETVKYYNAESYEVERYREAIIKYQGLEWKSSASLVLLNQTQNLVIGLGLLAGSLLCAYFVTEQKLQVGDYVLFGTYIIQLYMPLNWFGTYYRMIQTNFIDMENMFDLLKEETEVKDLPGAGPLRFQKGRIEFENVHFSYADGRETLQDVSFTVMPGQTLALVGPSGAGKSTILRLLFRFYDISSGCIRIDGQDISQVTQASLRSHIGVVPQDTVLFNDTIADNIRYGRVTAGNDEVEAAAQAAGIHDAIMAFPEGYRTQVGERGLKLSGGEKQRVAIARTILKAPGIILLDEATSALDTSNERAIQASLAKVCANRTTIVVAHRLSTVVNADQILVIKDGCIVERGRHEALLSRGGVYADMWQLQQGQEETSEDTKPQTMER
A short description of assay [15]: promoters of myeloid differentiation in arrested cells, primary screen, cell-based, GFP/MAC1 double positive, flow cytometry, validation set (AID 588685;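 active = differentiation response of at least 50%, scaled between solvent and reference control, from cells with both markers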;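 note: compound exposure lasts four days before antibody staining and flow analysis; 0% = DMSO wells and 100% = 5 µM fulvestrant positive control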). The note with it: ER-HoxA9 marrow cells, stronger effect = higher value, normalized: vehicle 0, fulvestrant 100.
Assay [16] is described as follows: modulators of AGP1-GFP expression in yeast TOR pathway, primary screen, cell-based, multiplex flow cytometry, S. cerevisiae (AID 1887;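 active = GFP signal above the screen-wide mean plus 3 SD, that is over about 124.5% of the solvent control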;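 note: AGP1-GFP fusion strain of S. cerevisiae within a five-strain barcoded multiplex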). The note with it: 3 h, at 10 µM, stronger effect = higher value.

Integrin beta-1 (Homo sapiens) + Integrin alpha-4 (Homo sapiens), sequence (P05556 whole entry, looked up): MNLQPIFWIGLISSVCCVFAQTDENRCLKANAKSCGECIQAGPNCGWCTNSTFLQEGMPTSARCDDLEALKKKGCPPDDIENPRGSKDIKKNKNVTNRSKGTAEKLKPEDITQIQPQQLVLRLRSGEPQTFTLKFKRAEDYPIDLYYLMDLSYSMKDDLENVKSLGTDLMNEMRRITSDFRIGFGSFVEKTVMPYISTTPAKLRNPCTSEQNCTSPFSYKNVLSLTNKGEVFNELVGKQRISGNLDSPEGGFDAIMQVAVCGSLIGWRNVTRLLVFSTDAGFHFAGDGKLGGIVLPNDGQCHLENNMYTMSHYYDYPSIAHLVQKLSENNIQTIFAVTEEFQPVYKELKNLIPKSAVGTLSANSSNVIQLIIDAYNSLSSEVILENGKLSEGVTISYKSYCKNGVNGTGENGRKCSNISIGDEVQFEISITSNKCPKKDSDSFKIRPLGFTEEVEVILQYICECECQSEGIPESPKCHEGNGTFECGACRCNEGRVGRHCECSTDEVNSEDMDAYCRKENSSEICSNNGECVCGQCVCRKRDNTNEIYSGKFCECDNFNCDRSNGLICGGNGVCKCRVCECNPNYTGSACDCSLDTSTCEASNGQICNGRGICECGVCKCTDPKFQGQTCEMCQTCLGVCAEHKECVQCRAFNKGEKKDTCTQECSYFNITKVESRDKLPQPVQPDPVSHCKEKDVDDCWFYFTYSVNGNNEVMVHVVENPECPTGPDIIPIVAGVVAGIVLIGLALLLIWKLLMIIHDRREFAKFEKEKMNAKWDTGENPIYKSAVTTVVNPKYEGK
Integrin beta-1 (Homo sapiens) + Integrin alpha-4 (Homo sapiens), sequence (P13612 whole entry, looked up): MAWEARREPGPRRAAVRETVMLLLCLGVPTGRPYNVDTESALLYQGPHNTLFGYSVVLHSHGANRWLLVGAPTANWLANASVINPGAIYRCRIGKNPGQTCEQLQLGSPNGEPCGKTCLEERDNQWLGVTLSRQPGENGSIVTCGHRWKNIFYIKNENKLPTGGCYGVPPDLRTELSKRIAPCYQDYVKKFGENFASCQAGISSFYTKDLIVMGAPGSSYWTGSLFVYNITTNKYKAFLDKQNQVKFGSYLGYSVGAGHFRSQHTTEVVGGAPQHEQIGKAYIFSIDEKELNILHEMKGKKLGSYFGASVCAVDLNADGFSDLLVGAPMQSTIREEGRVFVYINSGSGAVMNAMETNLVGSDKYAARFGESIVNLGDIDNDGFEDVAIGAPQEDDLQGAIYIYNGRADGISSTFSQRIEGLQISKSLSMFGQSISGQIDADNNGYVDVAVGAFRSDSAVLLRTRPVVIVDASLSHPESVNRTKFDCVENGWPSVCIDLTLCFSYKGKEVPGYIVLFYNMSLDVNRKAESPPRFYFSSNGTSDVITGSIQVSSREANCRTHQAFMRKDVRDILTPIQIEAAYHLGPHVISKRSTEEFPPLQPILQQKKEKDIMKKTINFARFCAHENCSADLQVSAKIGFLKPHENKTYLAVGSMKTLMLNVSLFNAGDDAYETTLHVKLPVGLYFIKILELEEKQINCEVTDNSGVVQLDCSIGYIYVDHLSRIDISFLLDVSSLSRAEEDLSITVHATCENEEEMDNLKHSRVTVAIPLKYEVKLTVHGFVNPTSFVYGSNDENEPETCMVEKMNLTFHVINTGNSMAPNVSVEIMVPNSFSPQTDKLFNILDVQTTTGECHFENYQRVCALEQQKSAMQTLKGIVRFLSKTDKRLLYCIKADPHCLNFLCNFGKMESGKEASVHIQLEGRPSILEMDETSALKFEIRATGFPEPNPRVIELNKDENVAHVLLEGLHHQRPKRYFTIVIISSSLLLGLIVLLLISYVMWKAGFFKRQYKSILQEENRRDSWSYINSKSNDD
Beta-adrenergic receptor kinase 1 (Homo sapiens), sequence (P25098 whole entry, looked up): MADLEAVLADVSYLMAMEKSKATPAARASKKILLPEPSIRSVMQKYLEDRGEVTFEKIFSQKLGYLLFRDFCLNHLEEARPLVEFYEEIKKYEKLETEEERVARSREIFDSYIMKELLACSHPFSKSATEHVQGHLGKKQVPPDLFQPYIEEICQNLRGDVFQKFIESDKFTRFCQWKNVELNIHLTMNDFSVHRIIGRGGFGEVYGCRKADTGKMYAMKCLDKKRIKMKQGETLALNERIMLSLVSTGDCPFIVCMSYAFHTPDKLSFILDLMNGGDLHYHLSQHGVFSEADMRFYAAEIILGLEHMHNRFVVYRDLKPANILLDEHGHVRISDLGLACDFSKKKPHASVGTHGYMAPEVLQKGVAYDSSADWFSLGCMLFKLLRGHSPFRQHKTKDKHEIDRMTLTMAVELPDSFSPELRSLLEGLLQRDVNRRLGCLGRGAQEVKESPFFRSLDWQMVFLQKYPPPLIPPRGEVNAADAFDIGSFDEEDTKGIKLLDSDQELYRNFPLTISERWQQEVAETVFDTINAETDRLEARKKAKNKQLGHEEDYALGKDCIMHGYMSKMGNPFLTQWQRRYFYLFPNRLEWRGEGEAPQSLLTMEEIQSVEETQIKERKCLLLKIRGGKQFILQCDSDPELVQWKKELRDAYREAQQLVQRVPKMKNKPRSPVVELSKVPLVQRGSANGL

Regarding `Nc1cccc(C(=O)O)c1`, in assay [1], the percent of DMSO control GFP is 95.5% (inactive). The figures for the GFP response vs DMSO in assay [2] and in assay [4] were 116% (inactive) and 79.2% (inactive), respectively. Besides, in assay [3], the percent response of DMSO control was 122% (inactive). The double positive events in [5] turned out to be 63.4%. Further, the vesicle binding response in assay [5] is 214% (inactive). The inhibition (usually the change of the read-out against control, counted positive when it falls) is 10.3% (inactive) in assay [6], -0.66% (inactive) in [10] and 6% (inactive) in [14]. In addition, the superoxide response (% of plate) in assay [7] was 102% (inactive). The aptamer binding inhibition in assay [8] is 4% (inactive). Besides, the response in assay [9] was -6.68% (inactive); in assay [11] it was 3.11% (inactive). In assay [12], the binding (% of control) was 102% (inactive). In [13], the efflux inhibition (fraction of control) was 0.05 (inactive). In assay [15], the differentiation response is -0.82% (inactive).
In the case of `Cc1ccc(S(=O)(=O)Nc2ccc(S(=O)(=O)Nc3cc(C)nc(C)n3)cc2)cc1`, the percent of DMSO control GFP in [1] is 91.1% (inactive). For the same compound, the GFP response vs DMSO is 120% (inactive) in assay [2] and 78.1% (inactive) in assay [4]. In assay [3], the percent response of DMSO control is 108% (inactive). In assay [5], this compound came in with a double positive events of 76%. Besides, the vesicle binding response in assay [5] was 256% (inactive). Further, the inhibition in [6] was 23.9% (inactive); in assay [10], -0.21% (inactive); in assay [14], 6% (inactive). Further, the superoxide response (% of plate) in [7] is 89.7% (inactive). In addition, in assay [8], the aptamer binding inhibition was 0% (inactive). Besides, the response was 1.77% (inactive) in assay [9] and 15% (inactive) in [11]. Moreover, the binding (% of control) in assay [12] was 101% (inactive). The efflux inhibition (fraction of control) in assay [13] is -0.35 (inactive). In addition, the differentiation response in assay [15] is 26.2% (inactive).
As to `Cc1cc(-c2ccccc2)nnc1NCCN1CCOCC1`, the percent of DMSO control GFP in [1] was 102% (inactive). Moreover, the GFP response vs DMSO in [2] was 114% (inactive); in assay [4], 74.3% (inactive). For the same compound, in assay [3], the percent response of DMSO control is 93.9% (inactive). Besides, the double positive events in [5] is 67.8%. In addition, in assay [5], the vesicle binding response was 223% (inactive). Further, the inhibition in assay [6] is 0.64% (inactive); in assay [10], -1.22% (inactive); in assay [14], 19% (inactive). Further, the superoxide response (% of plate) in assay [7] is 94.8% (inactive). In [8], the aptamer binding inhibition is 32% (active). The values for the response in [9] and in [11] were 2.57% (inactive) and -0.98% (inactive), respectively. In assay [12], the binding (% of control) was 109% (inactive). Besides, in assay [13], the efflux inhibition (fraction of control) was 0 (inactive). In assay [15], the differentiation response was 4.09% (inactive).
Consider `CC1(C)CC(=O)C(C(=O)CCCCC(=O)C2C(=O)CC(C)(C)CC2=O)C(=O)C1`, for which the percent of DMSO control GFP in assay [1] is 105% (inactive). Moreover, the results for the GFP response vs DMSO in assay [2] and in assay [4] were 114% (inactive) and 91.3% (inactive), respectively. For the same compound, in [3], the percent response of DMSO control is 112% (inactive). In addition, the double positive events in [5] was 76%. In addition, in assay [5], the vesicle binding response was 197% (inactive). In addition, the inhibition in [6] was -6.15% (inactive); in assay [10] it was -8.71% (inactive); in assay [14] it was 14% (inactive). For the same compound, in assay [7], the superoxide response (% of plate) was 97.2% (inactive). In assay [8], the aptamer binding inhibition was -1% (inactive). Moreover, the values for the response in assay [9] and in [11] were -2.15% (inactive) and -8.22% (inactive), respectively. In addition, the binding (% of control) in [12] was 114% (inactive). The efflux inhibition (fraction of control) in [13] was -0.24 (inactive). Besides, the differentiation response in [15] is -2.46% (inactive).
On to `COc1ccc(NC(=O)C2CSC3c4ccccc4C(=O)N23)cc1` (stereo not given), for which the percent of DMSO control GFP in assay [1] was 101% (inactive). In addition, the GFP response vs DMSO in assay [2] was 104% (inactive); in assay [4] it was 105% (inactive). For the same compound, in [3], the percent response of DMSO control was 96.5% (inactive). Moreover, the GFP response, % of DMSO in assay [16] was 98.8% (inactive). Further, the double positive events in [5] was found to be 77.8%. Further, the inhibition is 0.25% (inactive) in assay [6], -0.6% (inactive) in assay [10] and -2% (inactive) in assay [14]. The superoxide response (% of plate) in assay [7] was 99.1% (inactive). The aptamer binding inhibition in [8] is 0% (inactive). The response in assay [9] was 7.07% (inactive); in [11], 4.39% (inactive). In addition, the binding (% of control) in [12] is 98.7% (inactive). Further, the efflux inhibition (fraction of control) in [13] was -0.1 (inactive). In addition, the differentiation response in [15] was -0.18% (inactive).
